Screening results (PubChem)
LDHA inh: inhibitors of human lactate dehydrogenase A; purified LDHA, NADH/diaphorase-resazurin fluorescence; stronger effect = lower value; activity change, % (values are at about 110 or 230 µM); 480,000 tested, 0.15% active; AID 1347041; in the data active = activity change below about -30%; inconclusive = mostly about -25% to -30%;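 note: plate controls were DMSO wells for no effect and wells without enzyme for full effect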
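Human LDH5 at 2 nM final in Tris HCl pH 7.4 with 0.06 mM NADH and 0.2 mM pyruvate, reacted 5 minutes at room temperature. Remaining NADH coupled via diaphorase/resazurin; resorufin fluorescence read at 0 and 20 minutes, normalized to enzyme-free and DMSO wells.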
IDH1 R132H inh: human IDH1 R132H inhibition; O75874; IDH1-R132H enzyme, NADPH consumption, diaphorase/resazurin fluorescence; Potency, µM (doses to about 76.6 µM), without a hit: top-dose activity change, negative = inhibition, hits mostly inhibitors; 390,000 tested, 0.093% active; AID 602179; note: potency is the fitted concentration of half-maximal effect; nearly all actives have a fitted effect of over 65% in size
Target sequence (O75874 whole entry R132H, stated change not applied): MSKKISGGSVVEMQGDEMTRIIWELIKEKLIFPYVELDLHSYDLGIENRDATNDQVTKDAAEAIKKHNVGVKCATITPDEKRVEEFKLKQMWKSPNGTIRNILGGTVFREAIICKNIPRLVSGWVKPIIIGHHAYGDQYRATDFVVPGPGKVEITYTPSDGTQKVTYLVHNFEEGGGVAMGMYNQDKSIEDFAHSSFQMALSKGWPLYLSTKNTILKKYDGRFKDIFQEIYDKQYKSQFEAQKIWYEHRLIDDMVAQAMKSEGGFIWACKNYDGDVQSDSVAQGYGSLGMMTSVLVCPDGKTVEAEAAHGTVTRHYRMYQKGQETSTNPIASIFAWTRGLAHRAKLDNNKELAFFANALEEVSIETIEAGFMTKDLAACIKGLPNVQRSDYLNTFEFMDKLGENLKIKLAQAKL
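IDH1-R132H (0.5 ug/mL) preincubated 30 min with compound, then NADPH (0.016 mM) and alpha-KG (2 mM) added; 80 min at RT, pH 7.5. Remaining NADPH coupled via diaphorase/resazurin to fluorescence (540/590 nm); concentration-response curves normalized to no-enzyme control.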
TrxR1 substrate: substrates of rat thioredoxin reductase 1 | purified TrxR1 substrate turnover, NADPH consumption readout | 390,000 tested, 0.01% active | Potency, µM (series often up to 114 µM), inactives show top-dose activity change, negative = substrate turnover | AID 588456; note: potency is the fitted concentration of half-maximal effect; nearly all actives have a fitted effect of over 50% in size
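Rat TrxR1, dispensed at 90 nM, was prereduced with 400 uM NADPH (final) for 5 min at ~22 deg C, then incubated with compound 15 min before 400 uM selenite. A first-read NADPH fluorescence drop versus no-compound background flagged substrates.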
TrxR1 inh: blocks rat thioredoxin reductase 1 | recombinant rTrxR1, NADPH fluorescence consumption, selenite substrate | Potency, µM (doses to about 114 µM), for the others: at the top dose activity change, negative = inhibition, hits mostly inhibitors | 390,000 tested, 1% active | AID 588453; note: potency is the fitted concentration of half-maximal effect; nearly all actives have a fitted effect of over 65% in size
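Rat TrxR1 (90 nM in the dispensed reagent) was pre-reduced with 400 uM NADPH for 5 min at room temperature, then incubated with compound for 15 min. After 400 uM selenite was added, NADPH fluorescence (Ex 340/Em 450 nm) was followed for 8 min.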
PKM2 activator: increases activity of human pyruvate kinase M2; P14618; purified PKM2, Kinase-Glo ATP luminescence, activation; response scale: 0% is enzyme alone, no compound; Potency, µM (highest dose often 57.5 µM), for inactives: at the highest dose activation, actives largely listed as activators; 260,000 tested, 0.34% active; AID 1631; note: potency is the fitted concentration of half-maximal effect; nearly all actives have a fitted effect of over 55% in size
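Kinase-Glo luminescence reports ATP generated from ADP (0.1 mM) and PEP (0.5 mM) by purified hPK-M2 after 1 h at room temperature, pH 7.2 imidazole buffer; intermediate enzyme activity allows detecting inhibitors and activators.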
GLS inhibitor: glutaminase GLS (human) inhibition | O94925 | GLS enzymatic activity, qHTS titration | Potency, µM (titrated, usually from 45.5 µM), inactives show at the top dose activity change, negative = inhibition, hits mostly inhibitors | 410,000 tested, 0.21% active; note: potency is the fitted concentration of half-maximal effect
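Enzyme dispensed in phosphate buffer (45 mM, pH 8.2, 0.02% Tween-20), compounds pinned in, then 1 mM L-glutamine solution and the glutamate oxidase–HRP–Amplex Red mix added; fluorescence read immediately and again after 30 min at room temperature.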
* hit, by the source's call; [ ] = dose if it differs, or a comment. Compounds with a hit are over-represented: about 1.4% of the library has one in this group of screens. Unless noted, calls come from the whole dose curve; as a rule, active = well fitted curve in the direction sought with a large enough effect; inconclusive = small, poorly fitted or top-dose-only effect, or another doubt; inactive = no such curve, though single readings can be large; an effect the other way counts as inactive or inconclusive. Unless noted, % is set by controls: 0 for no effect and ±100 for the full control effect.

Results for FC(F)Oc1ccc(CNCCc2c[nH]c3ccccc23)cc1 ?
LDHA inh: -1.5

What do the screens show for `CC1OC(OC2CC[C@]3(C=O)[C@H]4[C@H](O)CC5(C)C(C6=CC(=O)OC6)CCC5(O)[C@@H]4CCC3(O)C2)C(O)C(O)C1O` (stereo partly drawn)?
LDHA inh: 8.9

What do the screens show for `COc1ccccc1CNCCc1c[nH]c2ccccc12`?
LDHA inh: -3.4

How did CCNC(=O)NC(=O)COC(=O)c1cn(C)c2ccccc12 do in these assays?
LDHA inh: -10.8

Results for COc1cc(/C=C2\C(=O)NC(=O)N(CCc3ccc(F)cc3)C2=O)ccc1O ?
LDHA inh: 4.4; IDH1 R132H inh: -1.5%; TrxR1 substrate: -9.4%; TrxR1 inh: 14.1µM*; PKM2 activator: 9.8%; GLS inhibitor: 6.6%

How did CCc1ccc2[nH]c(C)c(CCN)c2c1 do in these assays?
LDHA inh: -2.1

How did Cc1cc(/C=C2\C(=O)NC(=O)N(c3ccccc3F)C2=O)c(C)n1-c1cc(C(=O)O)cc(C(=O)O)c1 do in these assays?
LDHA inh: -0.9; IDH1 R132H inh: 3.9%; TrxR1 substrate: -1.3%[57.1 µM]; TrxR1 inh: -40.8%; GLS inhibitor: 5.01µM*

Results for Cc1cccc(OCC(=O)N2CCN(Cc3ccncc3)CC2)c1 ?
LDHA inh: inconclusive; IDH1 R132H inh: 14.2%; TrxR1 substrate: 8.6%[57.1 µM]; TrxR1 inh: 0.4%[57.1 µM]; PKM2 activator: -0.3%; GLS inhibitor: -0.5%

How did CCOc1ccc(/C=C2/C(=O)NC(=O)N(CCc3ccc(F)cc3)C2=O)cc1 do in these assays?
LDHA inh: -14.2; IDH1 R132H inh: -4.6%; TrxR1 substrate: 0.9%; TrxR1 inh: 28.2µM*; PKM2 activator: 12.2%; GLS inhibitor: 0.9%

What do the screens show for `O=C(Nc1ccccc1)c1cn(Cc2ccccc2)nn1`?
LDHA inh: -2.1

Results for O=C(CCN1CC2CCC(CC2)C1)c1cccs1 ?
LDHA inh: -4.4; IDH1 R132H inh: 2.2%; TrxR1 substrate: 7.4%[11.4 µM]; TrxR1 inh: 0.447µM*; GLS inhibitor: -6.1%

What do the screens show for `O=C(CSc1ccc(-c2ccco2)nn1)Nc1ccccc1`?
LDHA inh: -2.6; IDH1 R132H inh: -1.5%; TrxR1 substrate: 7.1%[57.1 µM]; TrxR1 inh: 20µM*; PKM2 activator: 14.1µM*; GLS inhibitor: -5.8%

How did CC1CCC(c2nnnn2-c2ccccc2)(N2CCOCC2)CC1 (stereo not drawn) do in these assays?
LDHA inh: 0.9

Results for CCOc1ccccc1N1C(=O)NC(=O)/C(=C/c2ccc3c4c(cccc24)CC3)C1=O ?
LDHA inh: -72.2*; IDH1 R132H inh: 1.9%; TrxR1 substrate: 87.3%; TrxR1 inh: 22.4µM*; PKM2 activator: -0.4%; GLS inhibitor: -0.1%

How did O=C1OC(c2cc(I)c(O)c(I)c2)(c2cc(I)c(O)c(I)c2)c2ccccc21 do in these assays?
GLS inhibitor: 25.1µM*

Results for O=C1NC(=S)NC(=O)C1=Cc1c(Cl)cccc1Cl ?
LDHA inh: -9.0; IDH1 R132H inh: 10.1%; TrxR1 substrate: 5.7%[57.1 µM]; TrxR1 inh: -77.0%[57.1 µM]; GLS inhibitor: -5.1%

Results for O=C(CSC1c2ccccc2Oc2ccccc21)Nc1ccccc1C(=O)O ?
LDHA inh: -17.2

How did O=C(COc1ccc(Br)cc1)N1CCN(Cc2ccncc2)CC1 do in these assays?
LDHA inh: -38.8*; IDH1 R132H inh: 8.3%; TrxR1 substrate: 8.0%[57.1 µM]; TrxR1 inh: 6.8%[57.1 µM]; PKM2 activator: -1.9%; GLS inhibitor: 1.0%
